Results taken from PubChem BioAssay AID504424 (National Center for Advancing Translational Sciences (NCATS), 2011).
The other results are listed elsewhere or left out. The source made the active and inactive calls.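 The calls were made as follows: active = compounds that showed inhibition of Dyrk1a and received a fitted potency; inactive = compounds that showed no inhibition.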

molecular target: Dual specificity tyrosine-phosphorylation-regulated kinase 1A (Homo sapiens) (UniProt Q13627); assay: Kinase Inhibition Study on Inhibitors of Dyrk1a (Reaction Biology data); details: Reaction Biology kinase assay, 10 uM ATP
Source text: NIH Molecular Libraries Probe Production Centers Network [MLPCN] NIH Chemical Genomics Center [NCGC] MLPCN Grant: 1R03MH084827-01 Assay Submitter (PI): Tom Misteli NCGC Assay Overview: Alternative splicing of pre-mRNAs plays a major role in the regulation of eukaryotic gene expression. Alternative splicing is now thought to be one of the primary reasons for the complexity of higher organisms leading to an average of three protein isoforms per gene. Aberrant splicing can lead to a number of diseases and is known to play a role in rare genetic diseases such as progeria syndrome. Hutchinson-Gilford Progeria Syndrome (HGPS) is a pediatric premature aging disease caused by a spontaneous mutation in the lamin A/C (LMNA) gene due to a single point mutation in the lamin A gene effecting 1 in 4 million people. To identify both specific splicing modulators of the lamin A gene as well as general splicing modulators, a cell-based HTS assay was developed using a minigene reporter system (AIDs, 1459 & 1487). […] The Clk family is part of the CMGC group of protein kinases which includes Dyrks and are essential kinases found in all eukaryotes. […] This AID is to summarize the activity of these analogs in Dyrk1a.
All kinase reactions were performed using 10 uM ATP in the assay. 100% activity was taken from kinase reactions with DMSO alone (the vehicle used for compound stock solutions).

Potency, active:
c1coc(CCNc2ncnc3ccc(-c4ccc5c(c4)OCO5)cc23)c1 74 nM
CC(Nc1ncnc2ccc(-c3ccc4c(c3)OCO4)cc12)c1ccco1 (centres undefined) 5600 nM
c1nc(N2CCOCC2)c2cc(-c3ccc4c(c3)OCO4)ccc2n1 723 nM
CN(Cc1cncn1C)c1ncnc2ccc(-c3ccc4c(c3)OCO4)cc12 2450 nM
